Rows were chosen to be rich in hits. Some 3.7% of all compounds tested hit in one or more screens of this group.
S1P1 agonist: S1P1 (human) receptor agonism; 16,000 tested, 1.5% active; S1P1 agonist cell-based reporter assay; activation, % at 4.5 µM; in the data active means activation above about 80%
Target sequence (P21453 whole entry, looked up): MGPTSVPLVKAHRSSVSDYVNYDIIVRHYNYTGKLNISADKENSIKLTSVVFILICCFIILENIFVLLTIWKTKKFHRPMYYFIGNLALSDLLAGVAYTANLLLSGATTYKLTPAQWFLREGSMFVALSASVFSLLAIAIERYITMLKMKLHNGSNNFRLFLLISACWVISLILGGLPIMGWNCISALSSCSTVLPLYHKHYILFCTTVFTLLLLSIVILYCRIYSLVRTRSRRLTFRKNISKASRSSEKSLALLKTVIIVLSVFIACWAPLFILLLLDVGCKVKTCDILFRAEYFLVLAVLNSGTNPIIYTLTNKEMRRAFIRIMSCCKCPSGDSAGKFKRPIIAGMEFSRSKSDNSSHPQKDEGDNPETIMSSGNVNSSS
KOR antag MB: OPRK1 (human) antagonism, Maybridge screen. OPRK1 cells, antagonist mode, fluorescence readout. inhibition, % at 9 µM. 16,000 tested, 0.4% active. AID 652031; in the data active means inhibition above about 50%
Nox1 inh: human Nox1 inhibition; inhibition, % at 6.7 µM; Q9Y5S8; HT29 cells, luminol chemiluminescence ROS; 16,000 tested, 0.81% active
Luminol counter: luminol signal inhibition, Nox1 inhibitor counter-screen; HRP/luminol/H2O2 chemiluminescence counterscreen; inhibition, % at 6.7 µM; 16,000 tested, 0.4% active; further: reference of the scale not given here
TLR4-MyD88 inh: blocks binding of human TLR4 to MyD88; inhibition, % at 10 µM; Cell-based TLR4-MyD88 binding inhibition assay; O00206; 16,000 tested, 0.06% active; in the data active means inhibition above about 45%
NOTCH ag: agonists of NOTCH signaling. activation, % at 2.5 µM. 15,000 tested, 0.4% active. NOTCH signaling luciferase reporter cells, luminescence. AID 434982; in the data active means activation above about 2.2%
The depositor's hits bear a star; · = no result shown. Unless noted, no stated cut-off is given here; in the data, active means inhibition above about 75%; inactive means the rest.

SMILES	S1P1 agonist	KOR antag MB	Nox1 inh	Luminol counter	TLR4-MyD88 inh	NOTCH ag
COc1ccc(Cl)cc1NC(=O)Nc1ccc(N(C)C)cc1	2.2	11.2	98.9*	1.4	-5.4	1.1
COc1ccc(CCNC(=O)C2CCCO2)cc1OC (stereo unspecified)	-4.6	2.7	-42.5	-0.7	-8.1	-0.5
Cc1onc(-c2c(Cl)cccc2Cl)c1C(=O)c1ccccc1	30.5	-5.3	18.0	-5.1	-1.5	-0.4
O=C(Nc1ccccc1)Nc1ccc(-n2ccc(C(F)(F)F)n2)cc1	69.5	17.5	-0.9	-2.9	-1.4	-1.3
Cc1noc(C)c1C(=O)N1CCN(c2ncc(C(F)(F)F)cc2Cl)CC1	-0.8	10.8	-12.9	-3.9	3.7	0.0
CCOC(=O)CCc1ccc2c(c1)NC(c1cccc([N+](=O)[O-])c1)O2 (stereo unspecified)	2.6	-12.8	95.8*	33.2	-7.7	-0.2
COc1cc(-c2nc(-c3ccccc3)c(-c3ccccc3)[nH]2)ccc1O	-21.0	-12.3	101.0*	-15.2	-4.0	-0.5
CCOC(=O)CCc1ccc(Oc2c([N+](=O)[O-])cc(C(F)(F)F)cc2[N+](=O)[O-])cc1	-2.6	7.9	-50.0	-40.0	0.8	·
COC(=O)/C=C1\SC(=Nc2ccc(Cl)cc2)N(c2ccc(Cl)cc2)C1=O	46.5	64.9*	-4.8	-4.0	-22.8	0.9
O=S(=O)(Oc1ccc(-c2csnn2)cc1)c1cc(C(F)(F)F)cc(C(F)(F)F)c1	1.0	14.3	16.7	-13.4	-8.0	-0.1
O=C(CSCc1csc2ccc(Cl)cc12)Nc1ccccc1Cl	-1.6	-0.4	-49.2	3.7	-0.2	0.1
COc1ccc(NC(=O)CSc2ccc([N+](=O)[O-])cc2[N+](=O)[O-])cc1	9.7	4.7	-3.4	0.6	-2.9	-0.6
COc1ccc(OC)c(S(=O)(=O)c2ccc([N+](=O)[O-])cc2Cl)c1	-4.7	-7.3	89.4*	3.9	9.2	-0.8
CCc1ccc(-n2nnnc2C/C=N/Nc2ccc([N+](=O)[O-])cc2)cc1	16.4	-3.9	26.5	12.5	-5.2	-0.5
Nc1nc(NCc2c(Cl)cccc2Oc2ccccc2)n[nH]1	0.6	-2.3	84.2*	-6.4	-2.5	-0.5
CC(C)OC(=O)Cc1csc(-c2ccc(Cl)cc2)n1	-13.6	-8.1	1.1	0.6	-3.5	-0.5
O=C(Nc1cccc(C(F)(F)F)c1)Nc1ccc2nonc2c1	59.4	-1.9	-26.0	-1.6	-19.0	-0.6
Cc1oc(-c2ccccc2)cc1C(=O)N1CCN(c2ncc(C(F)(F)F)cc2Cl)CC1	-2.2	5.8	22.5	-5.9	-9.0	2.3*
C=CCn1c(C(C)Oc2ccc(Cl)cc2)n[nH]c1=S (stereo unspecified)	15.6	0.6	10.4	93.8*	-0.3	0.8
FC(F)(F)COc1ccc(OCC(F)(F)F)c(-c2n[nH]c(=S)o2)c1	5.7	15.2	15.3	87.0*	-8.5	-0.3
N#C/C(=N\Nc1ccc(F)cc1)C(=O)c1ccc(Cl)cc1	103.1*	17.3	-4.0	5.5	-9.3	0.7
N#C/C(=N\O)C(=O)c1ccc(Cl)cc1	5.3	12.6	7.0	-2.7	7.0	0.1
COC(=O)c1cc([N+](=O)[O-])ccc1SCc1ccc(Cl)cc1	24.6	-7.9	-30.5	4.5	-4.6	-0.3
Cc1onc(-c2ccccc2)c1CNC(=O)c1cnn(-c2ccccc2)c1C	8.4	-5.5	-62.4	0.1	-3.5	-1.0
COC(=O)c1cnn(-c2ccc(Cl)cc2)c1C=C(C#N)C#N	-42.5	74.7*	9.5	10.9	-15.2	-0.5
SMILES	S1P1 agonist	KOR antag MB	Nox1 inh	Luminol counter	TLR4-MyD88 inh	NOTCH ag
COc1ccc(NC(C)=O)cc1C(C)=O	-0.1	0.8	-25.1	3.4	1.5	·
O=C(NCc1csc(-c2cccs2)n1)C1=Cc2ccccc2OC1	24.8	2.9	23.1	-6.0	4.1	0.2
O=C(NCc1c(Cl)cccc1Oc1ccccc1)Nc1ccc(F)cc1	23.4	-0.2	34.1	-7.0	0.7	-0.8
COc1ccc(/C=C(\C#N)c2ccccn2)cc1	-16.2	15.9	-33.8	1.4	-15.4	-0.3
COc1ccccc1NC(=O)NCCN1CCN(Cc2ccccc2)CC1	-11.0	80.2*	60.4	2.9	4.4	-0.7
CC(=NCc1ccccc1)c1ccccc1O	-16.4	15.4	-17.5	-1.3	-1.6	·
O=C(N/N=C/C=C/c1ccccc1)N/N=C/C=C/c1ccccc1	-8.1	-3.5	-20.0	2.0	-1.6	0.3
CSc1nc2c(c(-c3cccs3)c1C#N)CCCC2	13.3	12.3	11.1	-6.8	3.7	-0.1
Cc1ccc(-c2csc3ncnc(NCc4ccco4)c23)cc1	86.8*	-3.5	-56.9	-0.7	8.2	-0.1
NNS(=O)(=O)c1ccc(-c2ccccn2)s1	-7.0	1.8	2.2	-0.3	-13.8	-0.3
Oc1ccc(-c2csc3nc(-c4ccccc4)nn23)c(O)c1	3.9	14.7	-92.4	16.0	·	-1.1
Nc1ccccc1Sc1ccc(-c2cnc3ccccc3n2)cc1[N+](=O)[O-]	9.2	15.0	9.3	97.6*	-6.0	0.0
Nc1nc(NCc2ccccc2OC(F)(F)F)n[nH]1	-9.5	0.8	88.1*	1.1	12.8	-0.1
CC(=NCc1ccc2c(c1)OCO2)c1ccccc1O	4.8	16.0	5.3	-7.5	-7.5	2.4*
Cc1c(-c2c(C#N)cnn2-c2ccc([N+](=O)[O-])cc2)sc2ccc(Cl)cc12	-6.2	9.2	39.4	-2.4	-8.8	-0.4
CC(Oc1ccccc1-c1ccccc1)c1n[nH]c(=S)n1C (stereo unspecified)	-4.8	-7.1	-49.0	93.6*	-6.6	·
O=C(Nc1cc(Cl)cc(Cl)c1)Nc1cccnc1N1CCC(C(F)(F)F)CC1	-0.4	5.0	35.1	-0.9	-0.2	0.0
O=C(Nc1ccccc1)Nc1ccc(Oc2cccc(C(F)(F)F)c2)nc1	86.7*	-0.4	-23.5	0.0	2.3	-0.5
Cc1cc(S(=O)(=O)NNc2ncnc3cc(C(C)(C)C)sc23)c(C)cc1Cl	-14.4	-10.6	93.7*	-0.7	2.1	-0.1
CCOC(=O)/C(C#N)=N/Nc1ccsc1C(=O)OC	-6.1	-23.9	-8.1	1.2	-2.6	-0.2
COc1ccc(OC(=O)c2ccc3ncccc3c2)cc1	19.1	15.9	91.9*	-3.3	5.4	-0.3
CCOC(=O)c1ccc(Oc2ccc(Cl)cc2Cl)c([N+](=O)[O-])c1	93.5*	-11.7	28.8	-1.1	0.3	-0.8
Clc1ccc(-c2nc(CN3CCOCC3)cs2)cc1	102.2*	-12.6	-23.8	3.0	1.9	0.1
FC(F)(F)c1cccc(CSC(=S)NC2CC2)c1	15.7	13.9	-15.7	3.8	-0.2	-0.9
Cc1cc(-c2n[nH]c(=S)n2C)nn1-c1ccc([N+](=O)[O-])cc1	99.7*	-18.9	-37.6	-0.7	3.1	-1.4
Cc1n[nH]c(C)c1Oc1ccc(Cl)cc1	11.9	-2.1	3.4	-4.8	-8.0	-0.4
O=C(Nc1ccc(Oc2cccc(C(F)(F)F)c2)nc1)c1ccc2c(c1)CCO2	90.1*	-8.5	-3.4	4.3	-5.7	-0.9
O=C(Nc1ccc2c(c1)OCCO2)c1ccc(Oc2cc(Cl)cc(Cl)c2)o1	-11.7	9.5	2.7	-0.7	5.3	-0.2

Bioassay records: PubChem BioAssay, The Scripps Research Institute Molecular Screening Center
